Among all 5,500 compounds or so, about 2,000 (36%) were called active. Another 18% or so got no clear call; they are omitted. Cut-off read from the data, not from the text of the source: active = normalized growth mostly below about 0.91 (no sharp cut-off); inconclusive = no clear call, values can overlap the other calls; inactive = mostly above about 0.92. The list shows a part of the results.
Assay: chemical genetic growth profiling, strain panel (AID 1159580);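 note: tested at 20 µM; growth read once vehicle control cultures reached saturation at 30 °C; 1 = growth at the plate median or of vehicle wells; lower values mean less growth of the strain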
Settings: growth OD

Measured: normalized growth

CCN(CCO)CCCC(C)Nc1ccnc2cc(Cl)ccc12 (configuration not stated)
inactive: S. cerevisiae deletion strains, locus YJR075W, strain HOC1, hits give low values 1.01 | S. cerevisiae deletion strains, locus YKL009W, strain mrt4, hits give low values 1.03 | S. cerevisiae deletion strains, locus YKL068W, hits give low values 0.998 | S. cerevisiae deletion strains, locus YKL085W, strain MDH1 (second series), hits give low values 1 | S. cerevisiae deletion strains, locus YKL085W, strain MDH1, hits give low values 1 | S. cerevisiae deletion strains, locus YKL160W, strain elf1, hits give low values 0.995 | S. cerevisiae deletion strains, locus YKL190W, strain CNB1, hits give low values 1.02 | S. cerevisiae deletion strains, locus YKR001C, strain vps1, hits give low values 1.03 | S. cerevisiae deletion strains, locus YKR026C, strain gcn3, hits give low values 1 | S. cerevisiae deletion strains, locus YKR091W, strain srl3, hits give low values 1 | S. cerevisiae deletion strains, locus YLL001W, strain dnm1, hits give low values 0.988 | S. cerevisiae deletion strains, locus YLL026W, hits give low values 1.01 | S. cerevisiae deletion strains, locus YLL041C, strain sdh2, hits give low values 1.01 | S. cerevisiae deletion strains, locus YLR027C, strain aat2, hits give low values 1 | S. cerevisiae deletion strains, locus YLR039C, strain RIC1, hits give low values 1.04 | S. cerevisiae deletion strains, locus YLR058C, strain SHM2, hits give low values 1.01 | S. cerevisiae deletion strains, locus YLR102C, strain apc9, hits give low values 1.01 | S. cerevisiae deletion strains, locus YLR113W, strain HOG1, hits give low values 1.03 | S. cerevisiae deletion strains, locus YLR221C, strain rsa3, hits give low values 0.996 | S. cerevisiae deletion strains, locus YLR258W, strain gsy2, hits give low values 0.999 | S. cerevisiae deletion strains, locus YLR262C, strain YPT6 (second series), hits give low values 0.989 | S. cerevisiae deletion strains, locus YLR262C, strain YPT6, hits give low values 1.06 | S. cerevisiae deletion strains, locus YLR268W, strain sec22, hits give low values 1.02 | S. cerevisiae deletion strains, locus YLR320W, strain mms22, hits give low values 0.997 | S. cerevisiae deletion strains, locus YLR330W, strain CHS5, hits give low values 1.01 | S. cerevisiae deletion strains, locus YLR342W, strain FKS1 (second series), hits give low values 1.02 | S. cerevisiae deletion strains, locus YLR342W, strain FKS1, hits give low values 0.997 | S. cerevisiae deletion strains, locus YLR357W, strain rsc2, hits give low values 1.02 | S. cerevisiae deletion strains, locus YLR370C, strain arc18, hits give low values 1 | S. cerevisiae deletion strains, locus YLR371W, strain rom2, hits give low values 1 | S. cerevisiae deletion strains, locus YLR384C, strain iki3, hits give low values 1 | S. cerevisiae deletion strains, locus YLR418C, strain cdc73, hits give low values 1.04 | S. cerevisiae deletion strains, locus YML016C, strain PPZ1, hits give low values 1 | S. cerevisiae deletion strains, locus YML032C, strain rad52, hits give low values 1.05 | S. cerevisiae deletion strains, locus YML120C, strain ndi1, hits give low values 0.999 | S. cerevisiae deletion strains, locus YML124C, strain tub3, hits give low values 1.01 | S. cerevisiae deletion strains, locus YMR058W, strain fet3, hits give low values 1 | S. cerevisiae deletion strains, locus YMR078C, strain ctf18, hits give low values 1.03 | S. cerevisiae deletion strains, locus YMR125W, strain sto1, hits give low values 1 | S. cerevisiae deletion strains, locus YMR129W, hits give low values 1 | S. cerevisiae deletion strains, locus YMR205C, strain PFK2, hits give low values 0.986 | S. cerevisiae deletion strains, locus YMR223W, strain ubp8, hits give low values 1.02 | S. cerevisiae deletion strains, locus YMR231W, strain pep5, hits give low values 0.987 | S. cerevisiae deletion strains, locus YMR263W, strain SAP30, hits give low values 1.01 | S. cerevisiae deletion strains, locus YMR307W, strain GAS1, hits give low values 1.11 | S. cerevisiae deletion strains, locus YNL067W, strain RPL9B, hits give low values 1.01 | S. cerevisiae deletion strains, locus YNL071W, strain lat1, hits give low values 1 | S. cerevisiae deletion strains, locus YNL128W, strain TEP1, hits give low values 1.02 | S. cerevisiae deletion strains, locus YNL153C, strain GIM3, hits give low values 1 | S. cerevisiae deletion strains, locus YNL183C, strain NPR1, hits give low values 0.952 | S. cerevisiae deletion strains, locus YNL209W, strain ssb2, hits give low values 1 | S. cerevisiae deletion strains, locus YNL233W, strain BNI4, hits give low values 1.01 | S. cerevisiae deletion strains, locus YNL248C, strain rpa49, hits give low values 1 | S. cerevisiae deletion strains, locus YNL250W, strain rad50, hits give low values 1.03 | S. cerevisiae deletion strains, locus YNL271C, strain bni1, hits give low values 1.01 | S. cerevisiae deletion strains, locus YNL298W, strain CLA4, hits give low values 1.02 | S. cerevisiae deletion strains, locus YNL307C, strain MCK1, hits give low values 1.01 | S. cerevisiae deletion strains, locus YNL322C, strain KRE1 (second series), hits give low values 1 | S. cerevisiae deletion strains, locus YNL322C, strain KRE1, hits give low values 1.01 | S. cerevisiae deletion strains, locus YNR049C, strain mso1, hits give low values 0.999 | S. cerevisiae deletion strains, locus YNR052C, strain pop2, hits give low values 1.02 | S. cerevisiae deletion strains, locus YOL006C, strain TOP1, hits give low values 1.01 | S. cerevisiae deletion strains, locus YOL012C, strain htz1 0.994 | S. cerevisiae deletion strains, locus YOL147C, strain pex11, hits give low values 1.02 | S. cerevisiae deletion strains, locus YOR001W, strain rrp6, hits give low values 1 | S. cerevisiae deletion strains, locus YOR061W, strain CKA2, hits give low values 1.01 | S. cerevisiae deletion strains, locus YOR069W, strain VPS5, hits give low values 1.01 | S. cerevisiae deletion strains, locus YOR070C, strain gyp1, hits give low values 0.995 | S. cerevisiae deletion strains, locus YOR080W, strain dia2, hits give low values 0.997 | S. cerevisiae deletion strains, locus YOR083W, strain WHI5, hits give low values 0.996 | S. cerevisiae deletion strains, locus YOR106W, strain vam3, hits give low values 1.01 | S. cerevisiae deletion strains, locus YOR136W, strain idh2, hits give low values 1.03 | S. cerevisiae deletion strains, locus YOR144C, strain elg1, hits give low values 1.02 | S. cerevisiae deletion strains, locus YOR184W, strain ser1, hits give low values 1.03 | S. cerevisiae deletion strains, locus YOR231W, strain MKK1, hits give low values 1.02 | S. cerevisiae deletion strains, locus YOR265W, strain rbl2, hits give low values 1.04 | S. cerevisiae deletion strains, locus YOR270C, strain vph1, hits give low values 1.03 | S. cerevisiae deletion strains, locus YOR290C, strain snf2, hits give low values 1.03 | S. cerevisiae deletion strains, locus YOR316C, strain cot1, hits give low values 1.01 | S. cerevisiae deletion strains, locus YPL051W, strain arl3, hits give low values 0.995 | S. cerevisiae deletion strains, locus YPL055C, strain LGE1, hits give low values 1.04 | S. cerevisiae deletion strains, locus YPL078C, strain atp4, hits give low values 1.01 | S. cerevisiae deletion strains, locus YPL106C, strain sse1, hits give low values 0.991 | S. cerevisiae deletion strains, locus YPL240C, strain hsp82, hits give low values 1 | S. cerevisiae deletion strains, locus YPL241C, strain CIN2, hits give low values 1.01 | S. cerevisiae deletion strains, locus YPL256C, strain CLN2, hits give low values 0.966 | S. cerevisiae deletion strains, locus YPR119W, strain clb2, hits give low values 1.01 | S. cerevisiae deletion strains, locus YPR141C, strain kar3, hits give low values 1.02 | S. cerevisiae deletion strains, locus YPR163C, strain tif3, hits give low values 1.01 | S. cerevisiae deletion strains, locus YPR167C, strain met16, hits give low values 1.01 | S. cerevisiae deletion strains, strain wtn01, hits give low values 1.01 | S. cerevisiae strains, strain wild type, hits give low values 1.02
